We go through four compounds from PubChem BioAssay (EPA / NIEHS).

Molecules are shown by their SMILES. Active and inactive are the calls of the source. Rule for the calls: active = hit-call score of the fitted dose curve at least 0.9, where 1 is the maximum; inactive = score below 0.9.

What all share (conditions): mRNA level, 48 h; actives raise or lower the signal
Read-out in test [1]: ATP-citrate lyase (ACLY), ACLY (gene 47)
Description: LTEA_HepaRG_ACLY: Life Technologies and Expression Analysis (LTEA) Assay for ATP-citrate lyase (ACLY) using HepaRG (AID 2283466). In outline:
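Differentiated human HepaRG cells in serum-free induction medium exposed 48 h, in duplicate, to eight half-log concentrations from 100 uM top in 0.5% DMSO; ACLY mRNA measured by qRT-PCR, normalized to ACTB, GAPDH, POLR2A, fitted bidirectionally versus DMSO.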

Read-out in test [2]: Peroxisomal acyl-coenzyme A oxidase 1 (ACOX1) gene, ACOX1 (gene 51)
Description: LTEA_HepaRG_ACOX1: Life Technologies and Expression Analysis (LTEA) Assay for Peroxisomal acyl-coenzyme A oxidase 1 (ACOX1) gene using HepaRG (AID 2283467). A digest of the protocol: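 Differentiated human HepaRG cells were exposed in duplicate for 48 h in serum-free induction medium to eight half-log concentrations up to 100 uM in 0.5% DMSO. ACOX1 mRNA was then quantified by TaqMan qRT-PCR, normalized to ACTB, GAPDH and POLR2A.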

Read-out in test [3]: Alkaline Phosphatase, Placental (ALPP) gene, ALPP (gene 250)
Description: LTEA_HepaRG_ALPP: Life Technologies and Expression Analysis (LTEA) Assay for Alkaline Phosphatase, Placental (ALPP) gene using HepaRG (AID 2283468). A digest of the protocol: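 Expression of ALPP was quantified by qRT-PCR against three housekeeping genes in human HepaRG cultures treated for 48 h with an eight-point concentration series up to 100 uM. Activity in either direction was fitted relative to 0.5% DMSO.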

Read-out in test [4]: Bcl-2 (BAD) gene, BAD (gene 572)
Description: LTEA_HepaRG_BAD: Life Technologies and Expression Analysis (LTEA) Assay for Bcl-2 (BAD) gene using HepaRG (AID 2283469). A digest of the protocol:
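Differentiated human HepaRG cells in serum-free induction medium were exposed in duplicate for 48 h to eight concentrations (top 100 uM, half-log steps, 0.5% DMSO). BAD mRNA was quantified by qRT-PCR normalised to ACTB, GAPDH and POLR2A, with bidirectional fitting versus DMSO.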

Read-out in test [5]: Bcl-2 (BAX) gene, BAX (gene 581)
Description: LTEA_HepaRG_BAX: Life Technologies and Expression Analysis (LTEA) Assay for Bcl-2 (BAX) gene using HepaRG (AID 2283470). In outline:
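HepaRG (human liver), 48 h exposure, duplicate wells. 8-pt curve, half-log from 100 uM, 0.5% DMSO. BAX transcript by TaqMan qRT-PCR; ACTB/GAPDH/POLR2A normalization; gain or loss vs DMSO baseline.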

Read-out in test [6]: adenosine kinase (ADK) gene, ADK (gene 132)
Description: LTEA_HepaRG_ADK: Life Technologies and Expression Analysis (LTEA) Assay for adenosine kinase (ADK) gene using HepaRG (AID 2283471). A digest of the protocol:
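Differentiated HepaRG cells dosed 48 h in serum-free induction medium, 0.5% DMSO vehicle, eight half-log concentrations from 100 uM, in duplicate. ADK mRNA by TaqMan qRT-PCR normalised to ACTB, GAPDH, POLR2A; bidirectional fit versus DMSO.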

Read-out in test [7]: Alpha-fetoprotein (AFP) gene, AFP (gene 174)
Description: LTEA_HepaRG_AFP: Life Technologies and Expression Analysis (LTEA) Assay for Alpha-fetoprotein (AFP) gene using HepaRG (AID 2283472). A digest of the protocol:
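HepaRG, single lot; 48 h post-plating -> serum-free induction medium; cpd 8-pt, 100 uM top, half-log, 0.5% DMSO, duplicate, 48 h. RNA -> qRT-PCR AFP, norm ACTB/GAPDH/POLR2A. Bidirectional fit vs DMSO.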

Read-out in test [8]: BCL2L11 (gene 10018)
Description: LTEA_HepaRG_BCL2L11: Life Technologies and Expression Analysis (LTEA) Assay for Bcl-2 (BCL2L11) gene using HepaRG (AID 2283473). A digest of the protocol:
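Cells were plated, cultured 48 h, switched to serum-free induction medium, then dosed in duplicate for 48 h at eight half-log concentrations up to 100 uM. Lysates underwent RNA isolation and TaqMan qRT-PCR; gain or loss versus DMSO was fitted.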

Read-out in test [9]: Apolipoprotein A-V (APOA5) gene, APOA5 (gene 116519)
Description: LTEA_HepaRG_APOA5: Life Technologies and Expression Analysis (LTEA) Assay for Apolipoprotein A-V (APOA5) gene using HepaRG (AID 2283474). A digest of the protocol: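 Human liver HepaRG cells are treated 48 h with test chemicals (100 uM top, half-log dilutions, 0.5% DMSO). APOA5 mRNA induction or loss is measured by qRT-PCR relative to vehicle.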

Read-out in test [10]: Apoptosis regulator Bcl-2 (Homo sapiens) (UniProt P10415)
In words: LTEA_HepaRG_BCL2: Life Technologies and Expression Analysis (LTEA) Assay for Bcl-2 gene using HepaRG (AID 2283475). In outline:
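HepaRG, plated 48 h then switched to serum-free induction medium; dosed 48 h, 8 conc. (max 100 uM, half-log steps), duplicate, 0.5% DMSO. Lysis in RLT, RNA isolated, TaqMan qRT-PCR for BCL2; ACTB/GAPDH/POLR2A normalisation; bidirectional fit vs DMSO.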

Read-out in test [11]: Bcl-2 (BID) gene, BID (gene 637)
In words: LTEA_HepaRG_BID: Life Technologies and Expression Analysis (LTEA) Assay for Bcl-2 (BID) gene using HepaRG (AID 2283476). A digest of the protocol:
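Transcript levels of BID, measured by qRT-PCR and normalized to three housekeeping genes, were fitted bidirectionally against DMSO controls. Cells were HepaRG, dosed 48 h at up to 100 uM.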

Read-out in test [12]: Caspase-3 (Homo sapiens) (UniProt P42574)
In words: LTEA_HepaRG_CASP3: Life Technologies and Expression Analysis (LTEA) Assay for cysteine-aspartic acid protease (CASP3) using HepaRG (AID 2283477). A digest of the protocol: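 In HepaRG liver cells dosed for 48 h at up to 100 uM (eight-point, duplicate), CASP3 expression changes are scored by qRT-PCR. Activity is fitted in both directions with 0.5% DMSO as baseline.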

Read-out in test [13]: Cytochrome P450 (CYP24A1), CYP24A1 (gene 1591)
In words: LTEA_HepaRG_CYP24A1: Life Technologies and Expression Analysis (LTEA) Assay for Cytochrome P450 (CYP24A1) using HepaRG (AID 2283478). In outline: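 Human liver HepaRG cultures receive each chemical for 48 h across an eight-point half-log series topping at 100 uM in 0.5% DMSO. Induction or suppression of CYP24A1 mRNA is scored relative to vehicle after housekeeping-gene normalization.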

Read-out in test [14]: Cytochrome P450 (CYP1A2), CYP1A2 (gene 1544)
Description: LTEA_HepaRG_CYP1A2: Life Technologies and Expression Analysis (LTEA) Assay for Cytochrome P450 (CYP1A2) using HepaRG (AID 2283479). A digest of the protocol:
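Assesses CYP1A2 mRNA in human HepaRG liver cells after 48 h chemical exposure at up to 100 uM. Values come from qRT-PCR with bidirectional curve fitting relative to DMSO.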

Read-out in test [15]: cysteine-aspartic acid protease (CASP8), CASP8 (gene 841)
In words: LTEA_HepaRG_CASP8: Life Technologies and Expression Analysis (LTEA) Assay for cysteine-aspartic acid protease (CASP8) using HepaRG (AID 2283480). In outline: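 Differentiated human HepaRG cells, plated 48 h then switched to serum-free induction medium, were exposed in duplicate for 48 h to 8 half-log concentrations up to 100 uM in 0.5% DMSO. CASP8 mRNA was quantified by qRT-PCR, normalized to ACTB/GAPDH/POLR2A.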

Read-out in test [16]: Cytochrome P450 (CYP2B6), CYP2B6 (gene 1555)
In words: LTEA_HepaRG_CYP2B6: Life Technologies and Expression Analysis (LTEA) Assay for Cytochrome P450 (CYP2B6) using HepaRG (AID 2283481). In outline: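 Using 48 h treatment of HepaRG cells in serum-free induction medium, concentrations spanned half-log steps from 100 uM in 0.5% DMSO vehicle. CYP2B6 mRNA induction or loss is scored by qRT-PCR against DMSO.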

Read-out in test [17]: Cytochrome P450 2C19 (Homo sapiens) (UniProt P33261)
Description: LTEA_HepaRG_CYP2C19: Life Technologies and Expression Analysis (LTEA) Assay for CYP2C19 using HepaRG (AID 2283482). In outline:
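Human HepaRG liver cells received test chemicals for 48 h (highest 100 uM, half-log dilutions in 0.5% DMSO). CYP2C19 mRNA induction or loss is read by multiplexed qRT-PCR and fitted in both directions versus vehicle.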

Read-out in test [18]: CYP2C8 (gene 1558)
Description: LTEA_HepaRG_CYP2C8: Life Technologies and Expression Analysis (LTEA) Assay for CYP2C8 using HepaRG (AID 2283483). A digest of the protocol:
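Differentiated human HepaRG cells were exposed for 48 h in serum-free induction medium to eight half-log concentrations up to 100 uM in 0.5% DMSO, in duplicate. CYP2C8 mRNA was measured by TaqMan qRT-PCR, normalized to ACTB, GAPDH and POLR2A, and fitted bidirectionally against DMSO.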

Read-out in test [19]: CYP2E1 (gene 1571)
Description: LTEA_HepaRG_CYP2E1: Life Technologies and Expression Analysis (LTEA) Assay for CYP2E1 using HepaRG (AID 2283485). A digest of the protocol: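 Human liver line HepaRG, plated 48 h, then serum-free induction medium + chemical x 48 h; 8-pt CRC from 100 uM, half-log, 0.5% DMSO, n=2. Readout: CYP2E1 mRNA qRT-PCR vs ACTB/GAPDH/POLR2A; bidirectional fit vs DMSO.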

Read-out in test [20]: CYP2C9 (gene 1559)
In words: LTEA_HepaRG_CYP2C9: Life Technologies and Expression Analysis (LTEA) Assay for CYP2C9 using HepaRG (AID 2283484). A digest of the protocol:
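Differentiated human HepaRG cells were exposed 48 h in serum-free induction medium to eight half-log concentrations up to 100 uM in 0.5% DMSO. CYP2C9 mRNA was measured by qRT-PCR, normalized to ACTB, GAPDH and POLR2A, and fitted bidirectionally against DMSO.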

Cytochrome P450 2C19 (Homo sapiens), sequence (P33261 whole entry, looked up): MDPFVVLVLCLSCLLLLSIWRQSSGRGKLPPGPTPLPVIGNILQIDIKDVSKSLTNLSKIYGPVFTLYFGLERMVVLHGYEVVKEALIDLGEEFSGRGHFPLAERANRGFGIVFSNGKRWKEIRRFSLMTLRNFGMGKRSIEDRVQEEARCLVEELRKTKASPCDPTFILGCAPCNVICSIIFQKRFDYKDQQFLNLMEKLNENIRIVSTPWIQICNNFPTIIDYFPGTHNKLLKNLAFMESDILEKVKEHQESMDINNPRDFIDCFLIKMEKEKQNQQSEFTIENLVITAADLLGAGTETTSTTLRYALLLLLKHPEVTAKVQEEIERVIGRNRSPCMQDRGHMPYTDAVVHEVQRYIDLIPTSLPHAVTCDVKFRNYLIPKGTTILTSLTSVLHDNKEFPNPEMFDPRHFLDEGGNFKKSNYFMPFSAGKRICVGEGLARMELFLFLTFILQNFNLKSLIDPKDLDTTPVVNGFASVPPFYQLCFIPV
Apoptosis regulator Bcl-2 (Homo sapiens), sequence (P10415 whole entry, looked up): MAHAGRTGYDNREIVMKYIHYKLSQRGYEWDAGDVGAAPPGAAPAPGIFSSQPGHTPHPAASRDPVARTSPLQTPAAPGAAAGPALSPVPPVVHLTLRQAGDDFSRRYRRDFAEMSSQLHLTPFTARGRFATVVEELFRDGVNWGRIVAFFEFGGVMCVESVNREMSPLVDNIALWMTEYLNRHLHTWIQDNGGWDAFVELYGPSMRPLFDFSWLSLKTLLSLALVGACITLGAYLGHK
Caspase-3 (Homo sapiens), sequence (P42574 whole entry, looked up): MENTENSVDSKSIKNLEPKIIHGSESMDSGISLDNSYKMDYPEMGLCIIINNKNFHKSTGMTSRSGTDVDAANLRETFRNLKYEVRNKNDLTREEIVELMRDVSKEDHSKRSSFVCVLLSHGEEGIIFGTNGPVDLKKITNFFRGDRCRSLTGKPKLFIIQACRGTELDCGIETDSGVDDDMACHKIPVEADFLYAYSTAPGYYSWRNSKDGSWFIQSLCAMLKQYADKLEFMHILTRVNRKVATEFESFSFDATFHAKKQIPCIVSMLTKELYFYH

The term AC50 denotes the concentration giving half of the maximal activity seen. As for `Cc1cc(-c2ccc(N)c(C)c2)ccc1N`, the compound was classed as inactive in [1], in test [2], in test [3], in [4], in test [5] and in [6]. Further, the outcome in test [8], in [9], in [10], in test [11], in test [12] and in [13] was inactive. Moreover, the compound was classed as inactive in test [15], in test [17] and in test [18]. Moreover, the half-maximal activity concentration (AC50) is 34 µM (active) in test [7], 37 µM (active) in test [14], 9.15 µM (active) in [16] and 16.3 µM (active) in [19].

Take `NS(=O)(=O)C(F)(F)C(F)(F)C(F)(F)C(F)(F)C(F)(F)C(F)(F)C(F)(F)C(F)(F)F`: the half-maximal activity concentration (AC50) in [1] is 16.4 µM (active); in test [2], 14.9 µM (active); in test [4] it was 17.6 µM (active); in [6] it was 4.81 µM (active); in test [7], 11.4 µM (active); in test [8], 4.05 µM (active). The AC50 in test [9] is 10 µM (active); in test [10], 2.79 µM (active); in test [12], 3.73 µM (active); in [14], 5 µM (active); in [15], 12.9 µM (active); in test [16], 9.56 µM (active). Further, the AC50 in test [17] was 9.68 µM (active); in test [18], 11.1 µM (active); in test [19] it was 6.73 µM (active). Also, the outcome in [3], in test [5], in [11] and in test [13] was inactive.

As for `Cc1ccc(O)c(C)c1`, the result in [1], in test [2], in [3], in [4], in test [5] and in test [6] was inactive. The call in test [7], in test [8], in test [9], in test [10], in test [11] and in [12] was inactive. Also, the call in test [13], in [14], in [15], in test [16], in [17] and in [18] was inactive. Also, in test [19], the call was inactive.

In the case of `CN(C)CCO`, the outcome in [1], in [2], in test [3], in test [4], in test [5] and in test [6] was inactive. Further, the compound was classed as inactive in test [7], in test [8], in test [9], in [10], in test [11] and in [12]. In addition, the result in test [13], in [14], in test [15], in test [16], in test [17] and in test [18] was inactive. The compound was called inactive in [20] and in [19].
